Source: the supplement of paper PMC13380429

Columns and labels:
[1] = system: Vero E6 infected with SARS-CoV-2; test: morphology score (similarity to uninfected cells); higher = more like uninfected cells; conditions: 24 h
[2] = system: Vero E6 infected with SARS-CoV-2; test: SARS-CoV-2 infection rate relative to infected DMSO; higher = more infection, active = 60 or less; conditions: 24 h

Compound | morphology score [1] | SARS-CoV-2 infection rate [2]
O=C1NCCN1CCN1CCC(c2cn(-c3ccc(F)cc3)c3ccc(Cl)cc23)CC1 [sertindole] (0.833333 µM) | -0.0791 | 106% (inactive)
N#Cc1ccc(NCCNCC(=O)N2CCC[C@H]2C#N)nc1 (10 µM) | -0.0945 | 114% (inactive)
O=C(NCc1ccc(OC(F)(F)F)cc1)C1c2ccccc2C(=O)N1C1CCOCC1 (stereo not given) (10 µM) | -0.0695 | 105% (inactive)
Nc1ncnc2c1nc(Br)n2[C@@H]1O[C@@H]2COP(=O)(O)O[C@H]2[C@H]1O [8-bromo-cAMP] (10 µM) | 0.422 | 102% (inactive)
COc1cc2ncnc(Nc3ccc(F)c(Cl)c3)c2cc1OCCCN1CCOCC1 [gefitinib] (10 µM) | -0.249 | 112% (inactive)
CC(C)n1nc(-c2ccc3oc(N)nc3c2)c2c(N)ncnc21 (0.833333 µM) | -0.0142 | 102% (inactive)
Cc1cccc(C)c1NC(=O)C[N+](C)(C)C (10 µM) | 0.198 | 97% (inactive)
CC(C)(C)C(=O)OCOC(=O)[C@@H]1N2C(=O)[C@@H](NC(=O)[C@H](N)c3ccccc3)[C@H]2SC1(C)C [pivampicillin] (10 µM) | 0.0461 | 106% (inactive)
CC(C)Nc1cccnc1N1CCN(C(=O)c2cc3cc(NS(C)(=O)=O)ccc3[nH]2)CC1 [delavirdine] (10 µM) | 0.0195 | 110% (inactive)
N=C(N)NCCCC[C@@H]1NC(=O)CCSSC[C@@H](C(N)=O)NC(=O)[C@@H]2CCCN2C(=O)[C@H](Cc2c[nH]c3ccccc23)NC(=O)[C@H](CC(=O)O)NC(=O)CNC1=O [eptifibatide] (10 µM) | -0.125 | 118% (inactive)
